Most compounds without a hit are left out; they make up all but 4.1% or so of the library.
Ub-GFP proteasome = proteasome inhibitors stabilizing ubiquitin-GFP reporter | Ubiquitin-GFP reporter cells, proteasome inhibition, GFP fluorescence; response scale: untreated = 0%, 10 µM MG-132 = 100% | Potency, µM (titrated, usually from 45.9 µM), without a hit: top-dose activation (GFP accumulation), usual class: activators | 67,000 tested, under 10 active | AID 526; active = well fitted activation curve with a large enough effect, not every such curve was filed as active; inconclusive = small, poorly fitted or top-dose-only effect, or another doubt; inactive = no such curve, though single readings can be large or run the other way
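U2OS Ub(G76V)-GFP reporter; O/N plating, 0.5% FBS; cpd 46 uM–2.9 nM, 4 h, 37 °C; GFP+ cell count, 488/515 nm; norm. to basal vs 10 uM MG-132; CRC fit.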
HEK293 cAMP ctrl = raises cAMP in parental HEK293 cells, TSHR agonist counter-screen; parental HEK293 CNG cAMP sensor, membrane potential fluorescence; Potency, µM (doses to about 57.1 µM), for inactives: top-dose activation, most hits filed as activators; hit rate 2.5% among 73,000; AID 938; also: % of control where 0% means no effect; nearly all actives have a fitted effect of over 55% in size
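Counterscreen for endogenous-receptor signalling: CNG-channel HEK 293 cells report cAMP rise by membrane depolarization. After 60 min dye equilibration with 100 uM RO 20-1724, compounds incubated 30 min before bottom-read fluorescence at 590 nm.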
Bst PK mod = alters activity of Bacillus stearothermophilus pyruvate kinase | purified pyruvate kinase, luminescence ATP production; ribose 5-phosphate activator present at AC10 | Potency, µM | hit rate 1.2% among 51,000 | AID 361; in the data active = potency below about 11 µM; inconclusive = mostly about 12 µM to 25 µM;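 the screen sought inhibitors and activators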;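 also: scaled between full activation by ribose 5 phosphate and full inhibition by luteolin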
USP2a inh = blocks human ubiquitin-specific protease USP2a. Potency, µM (doses to about 38.3 µM), for the others: top-dose activity change, negative = inhibition, actives largely listed as inhibitors. USP2a enzymatic assay, qHTS inhibition. hit rate 0.1% among 60,000. AID 927. O75604; also: nearly all actives have a fitted effect of over 60% in size
Target sequence (O75604 whole entry, looked up): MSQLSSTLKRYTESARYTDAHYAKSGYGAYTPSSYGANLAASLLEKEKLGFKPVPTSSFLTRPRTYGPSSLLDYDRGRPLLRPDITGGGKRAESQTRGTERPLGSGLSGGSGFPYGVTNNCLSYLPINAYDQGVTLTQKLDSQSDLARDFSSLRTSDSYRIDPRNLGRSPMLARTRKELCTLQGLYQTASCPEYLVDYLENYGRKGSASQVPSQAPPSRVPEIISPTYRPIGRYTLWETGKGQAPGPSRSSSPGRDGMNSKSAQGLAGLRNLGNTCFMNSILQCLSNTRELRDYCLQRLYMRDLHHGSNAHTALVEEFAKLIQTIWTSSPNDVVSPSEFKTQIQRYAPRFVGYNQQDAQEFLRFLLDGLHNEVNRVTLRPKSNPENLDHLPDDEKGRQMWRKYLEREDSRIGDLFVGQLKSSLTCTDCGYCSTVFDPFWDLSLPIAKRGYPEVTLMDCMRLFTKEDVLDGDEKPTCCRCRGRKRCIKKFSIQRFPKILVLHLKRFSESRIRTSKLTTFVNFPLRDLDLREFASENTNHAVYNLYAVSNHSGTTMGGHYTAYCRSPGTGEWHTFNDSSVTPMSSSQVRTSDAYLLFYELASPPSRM
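USP2 core (20 nM final) was preincubated with compound for 30 min at RT in 20 mM Tris-HCl pH 8.0, 2 mM CaCl2, 2 mM beta-mercaptoethanol; Ub-PLA2 (20 nM) plus NBD C6-HPC (20 uM) then added, fluorescence read after 2.5 h.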
GBA mod = alters purified human glucocerebrosidase activity | purified enzyme, resorufin glucoside fluorescence (screen aimed at inhibitors), 20 min | Potency, µM | hit rate 1.1% among 48,000 | AID 360; in the data active = potency below about 15 µM; inconclusive = mostly about 16 µM to 33 µM;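 also: the screen sought inhibitors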
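Wild-type enzyme at 0.2 nM final in 50mM citric acid/KH2PO4, 10mM sodium taurocholate, 0.01% tween-20, pH 5.9, with resorufin beta-D-glucopyranoside at 30 uM final. Compounds titrated, 20 min at RT, red fluorescence read; AC50 from titration.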
TSHR ag = TSH receptor (human) agonism. Potency, µM (titrated, usually from 57.1 µM), for inactives: top-dose activation, hits mostly activators. HEK293-CNG-TSHR cells (CNG channel as cAMP sensor), membrane potential dye, cAMP. AID 926. P16473. hit rate 0.48% among 73,000; active = well fitted activation curve with a large enough effect in the main read-out, with a control signal flat, not every such curve was filed as active; inconclusive = small, poorly fitted or top-dose-only effect, or a change in a side signal; inactive = no such curve, though single readings can be large or run the other way; % of control where 0% means no effect;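 also: the control signal comes from parental cells without the receptor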
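cAMP rise detected as CNG-channel membrane depolarization by fluorescent dye (emission 590 nm), 30 min after compound, following 60 min dye loading containing 100 uM RO 20-1724 at room temperature. Cells: TSHR/CNG HEK 293, with parental CNG HEK 293 as control.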
* marks the source's active call; other numbers are inactive results; [ ] = remark or other dose. Unless noted, calls follow the shape of the dose curve; as a rule, active = well fitted curve in the direction sought with a large enough effect; inconclusive = small, poorly fitted or top-dose-only effect, or another doubt; inactive = no such curve, though single readings can be large; an effect the other way counts as inactive or inconclusive. Potency is read from the fitted curve at half-maximal effect.

Results for Cc1ccc(C(=O)c2coc3ccc(O)c(CN4CCN(C)CC4)c23)cc1 ?
Ub-GFP proteasome: -4%; HEK293 cAMP ctrl: 13µM*; Bst PK mod: >57; USP2a inh: 7%; GBA mod: inactive; TSHR ag: inconclusive

What do the screens show for `CCN(C(=O)CN1CCCc2ccccc21)c1c(N)n(Cc2ccccc2)c(=O)[nH]c1=O`?
Ub-GFP proteasome: 1%; HEK293 cAMP ctrl: 0%; Bst PK mod: >57; USP2a inh: 3%; GBA mod: >77; TSHR ag: 8%

How did O=C1c2ccccc2C(=O)N1Cc1nn2c(-c3ccc(Cl)cc3)nnc2s1 do in these assays?
Ub-GFP proteasome: -2%; HEK293 cAMP ctrl: 18%; Bst PK mod: >57; USP2a inh: 22%; GBA mod: 7.8*; TSHR ag: 16%

How did CS(=O)(=O)Nc1cccc(-c2nc(NCc3cccnc3)c3ccccc3n2)c1 do in these assays?
Ub-GFP proteasome: -9%; HEK293 cAMP ctrl: -1%; USP2a inh: 45%

Results for O=c1cnc2cnc(Oc3ccccc3)nc2n1CCc1ccccc1 ?
Ub-GFP proteasome: 6%; HEK293 cAMP ctrl: 1.6µM*; USP2a inh: 27%; TSHR ag: inconclusive

Results for CCCCCS(=O)(=O)CCCCCCCCCCn1c(-c2ccc(O)cc2)c(C)c2cc(O)ccc21 ?
HEK293 cAMP ctrl: 15%; TSHR ag: 15%

What do the screens show for `N#Cc1nc(-c2cccs2)oc1N1CCN(Cc2ccccc2)CC1`?
Ub-GFP proteasome: 1%; HEK293 cAMP ctrl: inconclusive; Bst PK mod: >57; USP2a inh: -8%; GBA mod: >77; TSHR ag: inconclusive

What do the screens show for `CCC/C=C(\CCC)C(NC(=O)c1ccco1)c1ccc(C(=O)OC)cc1` (centres undefined)?
HEK293 cAMP ctrl: 25µM*; TSHR ag: inconclusive

What do the screens show for `COc1ccc(-n2c(=O)c(CCc3ccccc3)nc3cnc(OC)nc32)cc1`?
Ub-GFP proteasome: -6%; HEK293 cAMP ctrl: inconclusive; USP2a inh: 86%; TSHR ag: inconclusive

What do the screens show for `CCOc1ccc2nc(SCC(=O)N3CCCCCC3)c(C#N)cc2c1`?
Ub-GFP proteasome: 2%; HEK293 cAMP ctrl: 16µM*; USP2a inh: 0%; GBA mod: >77; TSHR ag: inconclusive

How did CCc1ccc(-c2cn3nc(C)c(C)nc3n2)cc1 do in these assays?
Bst PK mod: 1.5*

What do the screens show for `Cc1cc(C(=O)COc2cccc(-n3cnnn3)c2)c(C)n1-c1ccccc1`?
Ub-GFP proteasome: 4%; HEK293 cAMP ctrl: 25µM*; USP2a inh: 44%; GBA mod: >77; TSHR ag: inconclusive

What do the screens show for `CN1/C(=C/C(=O)c2nc(S(C)(=O)=O)ncc2Cl)C(C)(C)c2ccccc21`?
Ub-GFP proteasome: 1%; HEK293 cAMP ctrl: -12%; Bst PK mod: >57; USP2a inh: 3%; GBA mod: >77; TSHR ag: -4%

Results for O=C(Nc1ccccn1)c1ccc2ccccc2n1 ?
Ub-GFP proteasome: 4%; HEK293 cAMP ctrl: inconclusive; Bst PK mod: 9*; USP2a inh: 8%; TSHR ag: inconclusive

What do the screens show for `COC(=O)C1=C(C)N(Cc2ccco2)C(=O)C1`?
Ub-GFP proteasome: 0%; HEK293 cAMP ctrl: 22%; Bst PK mod: >57; USP2a inh: 8%; GBA mod: >77; TSHR ag: 3%

How did N#Cc1nc(COc2ccc(F)cc2)oc1N1CCCC1 do in these assays?
Ub-GFP proteasome: 1%; HEK293 cAMP ctrl: inconclusive; Bst PK mod: >57; USP2a inh: -6%; GBA mod: >77; TSHR ag: inconclusive

How did COC(=O)c1ccc(NC(=O)c2sc3nc(-c4ccccc4)cn3c2C)cc1 do in these assays?
Ub-GFP proteasome: -5%; HEK293 cAMP ctrl: 32µM*; Bst PK mod: >57; USP2a inh: 40%; GBA mod: inconclusive; TSHR ag: inconclusive

Results for Cn1c(SCc2cccnc2)nc2cccnc21 ?
Ub-GFP proteasome: 0%; HEK293 cAMP ctrl: 1%; Bst PK mod: >57; USP2a inh: 5µM*; GBA mod: >77; TSHR ag: 1%

What do the screens show for `Cc1nn(Cc2ccccc2)c(Cl)c1C(=O)OCc1nnc(-c2ccccc2)o1`?
Ub-GFP proteasome: 8%; HEK293 cAMP ctrl: inconclusive; Bst PK mod: >57; USP2a inh: 1%; GBA mod: >77; TSHR ag: inconclusive

Results for CCCCNc1nc(C)nc2c1nc(-c1ccccc1)n2CCN1CCCC1 ?
Ub-GFP proteasome: -9%; HEK293 cAMP ctrl: inconclusive; TSHR ag: inconclusive

Results for CO/N=C1\CN(c2nc3c(cc2F)c(=O)c(C(=O)O)cn3C2CC2)CC1CN (centres undefined) ?
USP2a inh: 2%

How did COc1ccc(Br)cc1CNC(=O)C1CCCN(S(C)(=O)=O)C1 (centres undefined) do in these assays?
Ub-GFP proteasome: 7%; HEK293 cAMP ctrl: -17%; Bst PK mod: 5.4*; USP2a inh: 24%; GBA mod: >77; TSHR ag: -24%

Results for CCCCCSc1nc2c(cnn2-c2ccccc2)c(=O)[nH]1 ?
Ub-GFP proteasome: 11%; HEK293 cAMP ctrl: 3%; Bst PK mod: >57; USP2a inh: 0%; GBA mod: 13*; TSHR ag: 3%

How did c1ccc(C(Cc2nc(-c3ccncc3)no2)c2ccccc2)cc1 do in these assays?
Ub-GFP proteasome: 2%; HEK293 cAMP ctrl: 16µM*; Bst PK mod: >57; USP2a inh: 7%; GBA mod: >77; TSHR ag: inconclusive

How did FC(F)(F)c1ccccc1-c1ccc2ncnc(NC3CC3)c2c1 do in these assays?
Ub-GFP proteasome: 1%; HEK293 cAMP ctrl: 32µM*; USP2a inh: 115%; TSHR ag: inconclusive

What do the screens show for `O=C(Nc1cccc2ccccc12)OC1C=CS(=O)(=O)C1` (centres undefined)?
Ub-GFP proteasome: -5%; HEK293 cAMP ctrl: 32µM*; Bst PK mod: >57; USP2a inh: 15%; GBA mod: >77; TSHR ag: inconclusive

What do the screens show for `COc1ccc(-c2noc(-c3ccccc3C(=O)NCc3ccco3)n2)cc1`?
Ub-GFP proteasome: -7%; HEK293 cAMP ctrl: 16µM*; Bst PK mod: >57; USP2a inh: 4%; GBA mod: >77; TSHR ag: inconclusive

How did COc1ccc(C(C)=O)cc1CSc1nc2ccccc2o1 do in these assays?
Ub-GFP proteasome: 3%; HEK293 cAMP ctrl: 25µM*; Bst PK mod: >57; USP2a inh: -9%; GBA mod: >77; TSHR ag: inconclusive

Results for COc1ccc2cc3cc(C(=O)NCCN4CCc5ccccc5C4)oc3nc2c1 ?
Ub-GFP proteasome: 0%; HEK293 cAMP ctrl: 24%; Bst PK mod: 0.76*; USP2a inh: 38%; GBA mod: >77; TSHR ag: 25%

What do the screens show for `OC[C@@H]1CCC[C@H](n2cnc3c(=S)nc[nH]c32)O1`?
Ub-GFP proteasome: -5%[9.17 µM]; HEK293 cAMP ctrl: 5%[11.4 µM]; TSHR ag: 4%[11.4 µM]
